Measured values published in PubChem BioAssay AID1345085 (National Center for Advancing Translational Sciences (NCATS), 2018).
Inconclusive results are not listed. The source made the active and inactive calls. The call rests on the fitted dose curve; in most records, active means well fitted cell-killing curve with a large enough effect; inconclusive means small, poorly fitted or top-dose-only effect, or effect the other way; inactive means no such curve, though single readings can be large or run the other way.

Tested on: HeLa
Test: Confirmatory qHTS for gynecologic anti-cancer compounds from libraries of approved drugs and bioactive compounds; further: nearly all actives have a fitted effect of over 55% in size
Settings: gynecologic cancer cell panel viability, ATPlite luminescence, 48 h; series mostly up to 57.6 µM
How it was run: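 Seeding 1,000 cells per well preceded overnight (16 h) attachment, after which 48 h drug treatment across 57.5 uM–0.977 nM (11 points) was applied. Remaining cellular ATP, detected by ATPlite luminescence, defined IC50.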
Potency means the concentration at half of the fitted maximal effect.

Which Potency does the source give for `CCC(=O)O[C@H]1CC[C@H]2[C@@H]3CCC4=CC(=O)CC[C@]4(C)[C@H]3CC[C@]12C` here?
The Potency was 4320 nM (active).

`C[C@]12CC[C@H]3[C@@H](CCC4=CC(=O)CC[C@@H]43)[C@@H]1CC[C@@H]2OC(=O)CCc1ccccc1` was tested. Which Potency did it give?
The Potency was 2730 nM (active).

How did the Potency turn out when `C/C=C(/C)C(=O)O[C@H]1C(C)=C2[C@H]([C@@H]1OC(=O)CCCCCCC)[C@@](C)(OC(C)=O)C[C@H](OC(=O)CCC)[C@@]1(O)[C@H]2OC(=O)[C@@]1(C)O` was run?
The Potency was 61.1 nM (active).

For `O=C(O)Cc1ccccc1`, which Potency is on record?
The Potency was “inactive”.

`C[C@H]1CCC/C=C/C2C[C@H](O)C[C@H]2[C@H](O)/C=C/C(=O)O1` (stereo partly drawn) was tested. Which Potency did it give?
The Potency was 172 nM (active).

How did the Potency turn out when `CCNC(=O)C[C@@H]1N=C(c2ccc(Cl)cc2)c2cc(OC)ccc2-n2c(C)nnc21` was run?
The Potency was 1530 nM (active).

For `Cc1sc2c(c1C)C(c1ccc(Cl)cc1)=NC(CC(=O)OC(C)(C)C)c1nnc(C)n1-2` (stereo not drawn), which Potency is on record?
Its Potency is 769 nM (active).

How did the Potency turn out when `C=C(C)[C@H]1Cc2c(ccc3c2O[C@@H]2COc4cc(OC)c(OC)cc4[C@@H]2C3=O)O1` was run?
Its Potency is 243 nM (active).
